This note sets out measurements from PubChem BioAssay.

Calls of active or inactive are those of the source.

Assay [1] is described as follows: small molecules captured by biotinylated probe aFSTL3 – biochemical, small-molecule microarray, fluorescence 635/667, stem cell growth factor project, primary screen (AID 1064).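 Also: measures binding of the biotinylated anti-FSTL3 antibody to printed compounds.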 The following applies: higher = more signal.
Assay [2] can be described thus: binders from COS7 lysate, DM2A8 probe, primary screen, torsin A project, cell lysate, small-molecule microarray, fluorescence 635/667 (AID 1065). The conditions noted are these: higher = more signal, COS7 lysate expressing mutant human TOR1A.
The nature of assay [3]: small molecules captured by biotinylated probe aFGF2 – biochemical, small-molecule microarray, fluorescence 635/667, stem cell growth factor project, primary screen (AID 1067).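 Also: measures binding of biotinylated aFGF2 protein to printed compounds on slides; z-score merges feature fluorescence and signal-to-noise across triplicate slides.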 The conditions noted are these: higher = more signal.
A short description of assay [4]: small molecules captured by biotinylated probe aFGF10 – biochemical, small-molecule microarray, fluorescence 635/667, stem cell growth factor project, primary screen (AID 1071).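 Also: score merges 667 nm spot intensity and signal to noise from triplicate slides.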 The conditions noted are these: higher = more signal.
The target of assay [5] is Neurogenic locus notch homolog protein 2 (Homo sapiens) (UniProt Q04721). Nature of the assay: small molecules binding Notch2 protein – biochemical, small-molecule microarray, 635 nm fluorescence, stem cell growth factors, primary screen (AID 1073). The following applies: higher = more signal.
For assay [6], the target named is Pro-neuregulin-1, membrane-bound isoform (Homo sapiens) (UniProt Q02297). Put plainly: small molecules binding neuregulin-1 protein – biochemical, small-molecule microarray, fluorescence 635/667, psychiatric disease protein project, primary screen (AID 1075).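 Also: score combines 667 nm spot fluorescence with signal to noise.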 The following applies: NRG1 binding, 635 nm fluorescence, higher = more signal.
Sequence of Pro-neuregulin-1, membrane-bound isoform (Homo sapiens) (Q02297 whole entry, looked up, the tested form may be a part, canonical isoform): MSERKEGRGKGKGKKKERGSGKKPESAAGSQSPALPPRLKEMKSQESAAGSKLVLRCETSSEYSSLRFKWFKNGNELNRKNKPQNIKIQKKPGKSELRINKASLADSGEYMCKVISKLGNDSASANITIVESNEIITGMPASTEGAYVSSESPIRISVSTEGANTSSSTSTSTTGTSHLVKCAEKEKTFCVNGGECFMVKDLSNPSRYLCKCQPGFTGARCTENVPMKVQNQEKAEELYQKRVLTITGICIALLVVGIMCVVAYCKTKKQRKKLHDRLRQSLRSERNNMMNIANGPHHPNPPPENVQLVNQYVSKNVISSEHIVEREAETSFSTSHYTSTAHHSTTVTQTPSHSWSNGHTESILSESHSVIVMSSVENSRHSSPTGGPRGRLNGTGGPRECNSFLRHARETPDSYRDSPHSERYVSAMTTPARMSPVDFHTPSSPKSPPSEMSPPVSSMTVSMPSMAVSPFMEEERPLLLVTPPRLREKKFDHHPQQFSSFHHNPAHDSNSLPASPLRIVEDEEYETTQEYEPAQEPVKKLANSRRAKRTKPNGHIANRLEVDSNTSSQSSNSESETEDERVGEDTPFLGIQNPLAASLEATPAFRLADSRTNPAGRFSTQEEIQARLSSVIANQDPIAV
Assay [7] deals with Neuregulin-1 EGF-like domain. Put plainly: small molecules binding NRG1 EGF domain – biochemical, small-molecule microarray, 635 nm fluorescence, primary screen (AID 1081).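 Also: binding of the protein to compounds printed on small-molecule microarray slides.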 The following applies: higher = more signal.
Assay [8] is described as follows: FRG1 expression reporter modulators in myotubes – cell-based, C2C12 myotubes, firefly/Renilla luciferase, luminescence, FRG1 inhibition for FSHD, primary screen (AID 1084). The conditions noted are these: FRG1 promoter luciferase, higher = more signal, called active from +8 up or from −8 down.
The nature of assay [9]: small molecules captured by biotinylated probe aFST – biochemical, small-molecule microarray, fluorescence 635/667, stem cell growth factor project, primary screen (AID 1086).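 Also: score merges 667 nm fluorescence with signal-to-noise of each printed compound spot.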 The following applies: higher = more signal.
Assay [10] can be described thus: binders of probe aHhip on microarray, primary screen, stem cell growth factor project, biochemical, small-molecule microarray, fluorescence 635/667 (AID 1087).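 Also: score merges spot fluorescence at 667nm with spot signal to noise ratio.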 The conditions noted are these: higher = more signal.
Assay [11] relates to PRMT1 (protein arginine N-methyltransferase 1). Nature of the assay: small molecules binding arginine methyltransferase PRMT1 – biochemical, small-molecule microarray, 635 nm fluorescence, primary screen (AID 1088).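 Also: binding of Prmt1 protein to compounds spotted on small-molecule microarray slides.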 The conditions noted are these: higher = more signal.
Assay [12] can be described thus: growth effects on S. cerevisiae YJM789 – YJM789 clinical isolate, OD600, 24 h, basal, primary screen (AID 1089).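 Also: growth of clinical yeast isolate S. cerevisiae YJM 789 seeded 1000 cells per well; test concentration not given here.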 The conditions noted are these: higher = more signal, called active from +8 up or from −8 down.
Assay [13] is described as follows: S. pombe growth modifiers, basal conditions – strain 972, OD600, 24 h, no modulator, primary screen (AID 1090).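 Also: basal condition with compound alone and no growth modifier present; test concentration not given here.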 The following applies: S. pombe 972 growth, higher = more signal, called active from +8 up or from −8 down.
Assay [14] is described as follows: budding yeast growth modifiers under rapamycin – strain BY4716, OD600, 96 h, primary screen (AID 1091). Also: test concentration not given here. The conditions noted are these: S. cerevisiae BY4716 + rapamycin, higher = more signal, called active from +8 up or from −8 down.
In assay [15] the target is Torsin-1A-interacting protein 2 (Homo sapiens) (UniProt Q8NFQ8). Nature of the assay: small molecules binding lysate-expressed LULL1 – cell lysate, human LULL1 lysate, 635/667 nm fluorescence, primary screen (AID 1092).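 Also: probe is lysate of COS7 cells overexpressing human LULL1; score merges per-feature 667 nm fluorescence with signal-to-noise.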 The following applies: small-molecule microarray, hLULL1 lysate binding, 635 nm fluorescence; higher = more signal.
Sequence of Torsin-1A-interacting protein 2 (Homo sapiens) (Q8NFQ8 whole entry, looked up): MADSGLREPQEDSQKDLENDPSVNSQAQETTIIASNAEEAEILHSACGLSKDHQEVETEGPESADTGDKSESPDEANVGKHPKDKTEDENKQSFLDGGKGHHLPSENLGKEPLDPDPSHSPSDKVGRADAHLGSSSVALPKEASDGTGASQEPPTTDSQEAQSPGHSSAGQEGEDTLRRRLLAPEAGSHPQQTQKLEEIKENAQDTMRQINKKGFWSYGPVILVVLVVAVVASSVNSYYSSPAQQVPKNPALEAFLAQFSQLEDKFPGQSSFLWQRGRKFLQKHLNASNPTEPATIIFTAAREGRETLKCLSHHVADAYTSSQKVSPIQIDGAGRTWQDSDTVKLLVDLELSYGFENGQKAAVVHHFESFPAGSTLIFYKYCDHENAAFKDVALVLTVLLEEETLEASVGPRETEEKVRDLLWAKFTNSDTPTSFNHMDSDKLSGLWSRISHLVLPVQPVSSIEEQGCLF
Assay [16] is described as follows: optical density change of DRC41 E. coli – strain DRC41, OD650, 24 h, E. coli filamentation project, primary screen (AID 1093).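 Also: MC1000 strain lacking acrAB efflux and sulA so SOS filamentation is blocked; test concentration not given here.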 The following applies: E. coli DRC41 growth, higher = more signal, called active from +8 up or from −8 down.
The nature of assay [17]: probe aLefty2 binding to arrayed compounds – biochemical, biotinylated probe, 635/667 nm fluorescence, primary screen (AID 1094).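 Also: score merges spot fluorescence near 667 nm with spot signal-to-noise ratio.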 The conditions noted are these: small-molecule microarray, higher = more signal.
Assay [18] concerns Noggin (protein binding on small-molecule microarray). Nature of the assay: small molecules binding Noggin protein – biochemical, 635/667 nm fluorescence, primary screen (AID 1095).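 Also: score merges 667 nm feature fluorescence with signal to noise over triplicate slides.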 The conditions noted are these: 635 nm fluorescence, higher = more signal.
In assay [19] the target is Neurogenic locus notch homolog protein 3 (Homo sapiens) (UniProt Q9UM47). Nature of the assay: small molecules binding NOTCH3 protein – biochemical, 635/667 nm fluorescence, primary screen (AID 1096). The conditions noted are these: small-molecule microarray, 635 nm fluorescence, higher = more signal.
Sequence of Neurogenic locus notch homolog protein 3 (Homo sapiens) (Q9UM47 whole entry, looked up): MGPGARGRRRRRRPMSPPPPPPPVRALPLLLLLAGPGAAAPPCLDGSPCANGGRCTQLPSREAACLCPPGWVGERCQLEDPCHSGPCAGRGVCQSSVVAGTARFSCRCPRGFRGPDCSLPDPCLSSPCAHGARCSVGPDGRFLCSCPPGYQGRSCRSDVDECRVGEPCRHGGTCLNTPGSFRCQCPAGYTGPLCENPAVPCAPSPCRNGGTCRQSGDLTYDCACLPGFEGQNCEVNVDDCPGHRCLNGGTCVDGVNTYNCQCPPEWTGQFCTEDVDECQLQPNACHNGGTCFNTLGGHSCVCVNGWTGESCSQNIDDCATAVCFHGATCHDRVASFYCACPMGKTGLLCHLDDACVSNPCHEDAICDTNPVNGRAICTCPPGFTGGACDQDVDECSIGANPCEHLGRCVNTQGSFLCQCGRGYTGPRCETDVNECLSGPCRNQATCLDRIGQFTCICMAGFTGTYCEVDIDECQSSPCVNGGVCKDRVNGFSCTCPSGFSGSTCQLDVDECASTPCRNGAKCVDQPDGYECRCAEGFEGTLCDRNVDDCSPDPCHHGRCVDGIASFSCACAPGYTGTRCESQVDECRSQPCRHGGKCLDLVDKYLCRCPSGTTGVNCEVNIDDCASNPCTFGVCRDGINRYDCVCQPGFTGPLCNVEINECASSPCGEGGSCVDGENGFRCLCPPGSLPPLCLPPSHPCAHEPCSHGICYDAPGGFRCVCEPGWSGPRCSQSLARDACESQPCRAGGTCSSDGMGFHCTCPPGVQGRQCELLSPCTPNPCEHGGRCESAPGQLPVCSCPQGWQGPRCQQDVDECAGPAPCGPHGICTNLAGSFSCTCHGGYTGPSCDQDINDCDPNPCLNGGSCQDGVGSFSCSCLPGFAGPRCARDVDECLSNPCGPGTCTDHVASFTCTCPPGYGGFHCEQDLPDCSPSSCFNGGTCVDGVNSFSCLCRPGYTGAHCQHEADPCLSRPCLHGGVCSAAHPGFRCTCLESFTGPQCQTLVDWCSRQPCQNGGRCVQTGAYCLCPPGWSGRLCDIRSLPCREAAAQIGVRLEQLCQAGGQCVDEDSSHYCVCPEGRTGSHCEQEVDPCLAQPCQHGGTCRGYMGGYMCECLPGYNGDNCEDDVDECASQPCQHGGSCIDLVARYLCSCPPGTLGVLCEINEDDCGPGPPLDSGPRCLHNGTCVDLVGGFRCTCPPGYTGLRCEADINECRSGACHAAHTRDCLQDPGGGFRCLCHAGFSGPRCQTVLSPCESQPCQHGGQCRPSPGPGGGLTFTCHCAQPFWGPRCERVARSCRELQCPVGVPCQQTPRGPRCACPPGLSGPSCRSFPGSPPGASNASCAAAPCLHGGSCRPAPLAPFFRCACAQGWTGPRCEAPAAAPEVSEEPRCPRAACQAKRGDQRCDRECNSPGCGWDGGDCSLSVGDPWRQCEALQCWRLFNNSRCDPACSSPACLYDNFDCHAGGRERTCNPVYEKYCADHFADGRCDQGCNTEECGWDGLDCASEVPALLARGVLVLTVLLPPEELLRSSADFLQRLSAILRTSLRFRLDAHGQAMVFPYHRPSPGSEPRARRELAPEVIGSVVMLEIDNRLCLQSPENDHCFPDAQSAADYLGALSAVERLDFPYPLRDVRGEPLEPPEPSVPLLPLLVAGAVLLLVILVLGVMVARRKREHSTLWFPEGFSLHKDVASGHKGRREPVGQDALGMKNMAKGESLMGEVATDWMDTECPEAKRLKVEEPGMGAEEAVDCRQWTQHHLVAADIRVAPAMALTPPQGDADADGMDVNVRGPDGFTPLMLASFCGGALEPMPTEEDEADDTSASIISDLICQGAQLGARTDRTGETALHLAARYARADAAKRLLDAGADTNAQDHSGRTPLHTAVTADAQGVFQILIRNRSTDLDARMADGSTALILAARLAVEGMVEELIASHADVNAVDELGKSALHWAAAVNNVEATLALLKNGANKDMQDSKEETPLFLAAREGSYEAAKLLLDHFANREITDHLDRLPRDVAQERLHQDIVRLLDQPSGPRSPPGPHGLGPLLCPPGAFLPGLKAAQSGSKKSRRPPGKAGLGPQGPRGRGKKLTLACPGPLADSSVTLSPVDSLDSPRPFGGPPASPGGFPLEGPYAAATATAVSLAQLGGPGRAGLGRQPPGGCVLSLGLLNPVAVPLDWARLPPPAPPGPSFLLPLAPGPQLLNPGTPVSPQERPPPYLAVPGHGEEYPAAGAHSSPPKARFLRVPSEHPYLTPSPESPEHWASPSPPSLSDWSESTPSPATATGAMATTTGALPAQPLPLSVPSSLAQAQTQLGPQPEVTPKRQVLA
The nature of assay [20]: probe aEGFR binding to arrayed compounds – biochemical, biotinylated probe, 635/667 nm fluorescence, primary screen (AID 1097).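 Also: probe is a biotinylated anti-EGFR antibody binding compounds printed on slides; score combines fluorescence near 667 nm and signal to noise of each spot.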 The conditions noted are these: small-molecule microarray, higher = more signal.

Regarding `COC(=O)[C@@]1(Cc2ccccc2)[C@@H]2[C@@H](CC(=O)[C@H]2CC(=O)C(=O)N(C)C)CN1C(=O)c1ccccc1`, the composite z-score in assay [1] was 0.186; in assay [2] it was -1; in [3], -0.169; in assay [4], 0.281; in assay [5], 1.19; in assay [6] it was 1.89. Further, the composite z-score in [7] is 1.21; in [9], 0.319; in assay [10], -0.0994; in [11] it was -0.476; in assay [15], 3.34; in assay [17], -0.0221. The figures for the composite z-score in [18], in [19] and in [20] were -0.505, -0.18 and 0.142, respectively. Further, the z-score in assay [8] was 1.1 (inactive); in assay [12], 1.02 (inactive); in [13], 1.29 (inactive); in assay [14], 0.633 (inactive); in assay [16], -0.2 (inactive).
For `CC(C)C(=C=CC[C@@H](O)c1ccccc1OCCO)C[C@@H](O)c1cc(Cl)cc(Cl)c1O`, the composite z-score in assay [1] is -0.667; in [2] it was 1.84; in assay [3], -0.076; in assay [4] it was 0.961; in assay [5] it was 1.16; in [6], 1.48. The composite z-score in assay [7] was 1.19; in assay [9], 0.704; in assay [10], -0.0296; in assay [11], 1.54; in assay [15], 2.7; in assay [17], -0.108. Moreover, the composite z-score in assay [18] amounted to 1.67; in assay [19], 1.09; in assay [20], 0.0182. The z-score in [8] was -1.95 (inactive); in assay [12] it was -0.0964 (inactive); in [13], -1.46 (inactive); in assay [14], -0.443 (inactive); in assay [16] it was -0.101 (inactive).
In the case of `COC(=O)[C@]1(CO)N=C(c2ccc(OCCCO)cc2)O[C@@H]1c1ccccc1CN=[N+]=[N-]`, the composite z-score in assay [1] is -0.0858; in [2], -0.132; in [3] it was -0.155; in [4], -0.546; in assay [5], -0.663; in assay [6], -0.12. In addition, the composite z-score was 1.16 in assay [7]; -0.144 in assay [9]; -0.286 in assay [10]; 0.575 in assay [11]; 0.852 in assay [15]; -0.0884 in [17]. For the same compound, the figures for the composite z-score in assay [18], in assay [19] and in [20] were 0.227, -0.318 and -0.285, respectively. Further, the z-score in assay [8] is 1.7 (inactive); in [12], 0.11 (inactive); in [13] it was 0.44 (inactive); in assay [14] it was 1.85 (inactive); in assay [16], 0.628 (inactive).
For `CCOC(=O)C1=CC[C@@H](c2ccccc2)N(S(=O)(=O)c2ccc(C)cc2)[C@H]1C#N`, the composite z-score in assay [1] is -0.18; in [2], -0.0196; in [3] it was -0.0381; in assay [4], 0.848; in assay [5] it was 1.25; in assay [6], 0.741. The composite z-score is 1.29 in assay [7]; 1.1 in assay [9]; -0.191 in assay [10]; 0.811 in [11]; 2.99 in assay [15]; -0.0179 in [17]. The composite z-score in assay [18] was -0.14; in assay [19], 0.612; in assay [20], 0.0985. Besides, the z-score in assay [8] was 1.04 (inactive); in [12], 0.0536 (inactive); in assay [13] it was -1.06 (inactive); in assay [14], 0.281 (inactive); in [16] it was -0.121 (inactive).
As to `CCCCN1CC=CC23O[C@@H]4C=CCOC(=O)[C@@H]4[C@H]2C(=O)N(CCO)[C@@H]3C1=O` (stereo not given in full), the composite z-score is 1.37 in assay [1]; 0.0339 in [2]; -0.168 in assay [3]; -1.03 in assay [4]; -1.39 in assay [5]; 0.332 in [6]. Besides, the composite z-score in assay [7] was 0.695; in [9], -0.657; in assay [10], -0.0645; in [11], -0.757; in assay [15] it was 0.62; in assay [17], 0.221. Besides, the composite z-score in [18] was -1.45; in assay [19] it was -0.823; in [20], -0.327. Further, the z-score in [8] is 0.432 (inactive); in assay [12], -0.312 (inactive); in assay [13], -0.706 (inactive); in assay [14], -0.179 (inactive); in [16], -0.454 (inactive).
